In PubChem BioAssay (NCATS):
Values without a mark were called inactive. Inconclusive results are not listed. A call without a number means that no potency is given here. Calls of active or inactive are those of the source. Unless noted, calls come from the whole dose curve; as a rule, active = well fitted curve in the direction sought with a large enough effect; inconclusive = small, poorly fitted or top-dose-only effect, or another doubt; inactive = no such curve, though single readings can be large; an effect the other way counts as inactive or inconclusive.

Key:
[1] = target: Arylsulfatase A (Homo sapiens) (UniProt P15289); experiment: qHTS screen for enhancers of Arylsulfatase A (ASA1): LOPAC Validation Assay (AID 720538)
Arylsulfatase A (Homo sapiens), sequence (P15289 whole entry, looked up): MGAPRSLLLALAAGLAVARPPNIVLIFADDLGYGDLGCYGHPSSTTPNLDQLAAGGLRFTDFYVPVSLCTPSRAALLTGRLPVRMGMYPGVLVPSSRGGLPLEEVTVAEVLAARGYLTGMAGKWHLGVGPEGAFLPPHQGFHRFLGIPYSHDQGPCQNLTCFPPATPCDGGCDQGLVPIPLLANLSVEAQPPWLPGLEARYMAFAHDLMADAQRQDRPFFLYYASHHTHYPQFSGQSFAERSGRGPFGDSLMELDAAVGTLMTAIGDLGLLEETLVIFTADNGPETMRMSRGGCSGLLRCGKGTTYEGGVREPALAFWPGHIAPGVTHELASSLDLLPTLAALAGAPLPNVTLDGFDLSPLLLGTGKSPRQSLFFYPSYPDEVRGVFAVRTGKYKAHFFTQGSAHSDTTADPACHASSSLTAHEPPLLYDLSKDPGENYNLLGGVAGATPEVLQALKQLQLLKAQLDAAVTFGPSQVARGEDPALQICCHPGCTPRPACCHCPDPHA
Method in brief: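 MLD patient fibroblasts (SV40, ASA-I179S), 1536-well; adhere 6 hrs; cpd 48h, 37 degree C, 5% CO2; pNCS 0.5mM final in lysis buffer, 14h RT; stop 1N NaOH final; fluor. Ex525/Em598.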

[2] = qHTS for compounds that reverse cellular toxicity of Amyloid beta (A-beta) peptide in yeast: LOPAC Validation Assay (AID 720559)
Method in brief: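 Medium dispensed, compounds pinned, A-beta yeast suspension added; plates held at 30 C for 48 hr; absorbance measured at 600 nm to gauge growth; values scaled between DMSO and FeCl3/clioquinol (equimolar) controls.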

[3] = qHTS for Activators of Parkin Expression: LOPAC Validation Assay (NLuc Reporter) (AID 720572; note: potency is the fitted concentration of half-maximal effect)
Method in brief: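 Parkin promoter-driven FLuc/NLuc neuronal reporter cells; 24 h plating, 7-pt dose response, 24 h at 37 C/5% CO2; FLuc then NanoLuc reagent, 10 min each, luminescence; DMSO/positive control normalized.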

[4] = qHTS for Activators of Parkin Expression: LOPAC Validation Assay (FLuc Reporter) (AID 720573)
Method in brief: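 Cells seeded, 24 h; compounds pinned, 7-pt dose response; 24 h at 37 C/5% CO2; volume reduced; FLuc reagent 10 min RT; luminescence read. Normalization: DMSO = 0, positive control = 100%.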

[5] = target: T1, Hexokinase-4 (Homo sapiens) + Glucokinase regulatory protein (Homo sapiens) (UniProt P35557+Q14397); experiment: qHTS assay for inhibitors of recombinant human GCK-GKRP interaction: Diaphorase-coupled assay (AID 743205)
T1 sequence (P35557 whole entry, looked up): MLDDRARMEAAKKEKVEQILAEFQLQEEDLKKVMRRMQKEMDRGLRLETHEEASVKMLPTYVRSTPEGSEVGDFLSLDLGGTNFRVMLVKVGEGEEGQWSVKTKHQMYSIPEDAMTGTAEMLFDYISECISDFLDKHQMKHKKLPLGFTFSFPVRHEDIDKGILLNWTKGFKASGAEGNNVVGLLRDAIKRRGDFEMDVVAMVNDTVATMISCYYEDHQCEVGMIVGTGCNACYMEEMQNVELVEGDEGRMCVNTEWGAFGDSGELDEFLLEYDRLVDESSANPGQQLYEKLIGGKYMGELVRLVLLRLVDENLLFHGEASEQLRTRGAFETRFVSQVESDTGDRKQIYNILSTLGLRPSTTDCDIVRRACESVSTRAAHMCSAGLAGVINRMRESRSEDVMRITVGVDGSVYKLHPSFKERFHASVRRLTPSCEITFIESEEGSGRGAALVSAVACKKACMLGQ
T1 sequence (Q14397 whole entry, looked up): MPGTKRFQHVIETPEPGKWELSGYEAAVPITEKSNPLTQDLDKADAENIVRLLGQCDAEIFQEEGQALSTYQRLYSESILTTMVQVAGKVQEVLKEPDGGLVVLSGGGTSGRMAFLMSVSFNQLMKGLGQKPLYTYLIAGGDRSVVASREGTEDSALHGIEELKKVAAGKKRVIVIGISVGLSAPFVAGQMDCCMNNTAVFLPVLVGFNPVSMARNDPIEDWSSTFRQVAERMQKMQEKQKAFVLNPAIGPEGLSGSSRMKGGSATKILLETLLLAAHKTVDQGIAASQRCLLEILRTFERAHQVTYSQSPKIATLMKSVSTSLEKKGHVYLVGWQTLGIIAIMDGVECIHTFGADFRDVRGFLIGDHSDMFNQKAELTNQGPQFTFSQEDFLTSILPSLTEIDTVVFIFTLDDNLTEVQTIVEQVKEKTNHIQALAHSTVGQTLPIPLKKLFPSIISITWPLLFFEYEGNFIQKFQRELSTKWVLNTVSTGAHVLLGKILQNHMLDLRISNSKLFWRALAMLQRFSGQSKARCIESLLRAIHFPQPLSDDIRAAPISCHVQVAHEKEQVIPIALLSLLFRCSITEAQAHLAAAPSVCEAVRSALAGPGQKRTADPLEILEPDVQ
Method in brief: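 25 mM Hepes pH 7.6, 5 mM glucose, 0.4 mM ATP, 4 U/ml G6PDH; 10 nM each GST-GCK/FLAG-GKRP. Kinetic fluorescence read, 1/min × 30 min. Normalized: DMSO ± enzyme = max/min.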

[6] = target: T1, Hexokinase-4 (Homo sapiens) + Glucokinase regulatory protein (Homo sapiens); experiment: qHTS assay for inhibitors of recombinant human GCK-GKRP interaction: ADP-Glo assay (AID 743206)
Method in brief: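 GST-GCK and FLAG-GKRP (15 nM each in the dispensed mix, with 2 uM S6P) react with 0.4 mM ATP and 5 mM glucose (final) in Hepes pH 7.6 for 60 min at room temperature. ADP is measured by ADP-Glo luminescence.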

[7] = qHTS Assay for Identifying Gametocytocidal Compounds (AID 743244); note: potency is the fitted concentration of half-maximal effect;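 for max response: actives lower the fluorescent signal which means gametocytes are killed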; details: P. falciparum 3D7 stage III-V gametocytes, alamarBlue, 72 h; max response: stronger effect = lower value
Method in brief: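 Compounds are pinned into medium, gametocytes (stage III–V, 3D7, 20,000 cells/well) added, and plates held 72 h at 37 °C in 5% CO2. AlamarBlue follows for 24 h before fluorescence reading.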

[8] = target: T1, Hexokinase-4 (Homo sapiens) + Glucokinase regulatory protein (Homo sapiens); experiment: qHTS assay for inhibitors of recombinant human GCK-GKRP interaction: HTRF assay (AID 743207)
Method in brief: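 5 nM GST-GCK + 5 nM FLAG-GKRP + 2 uM S6P, pH 7.1 buffer (25 mM Hepes, 2 mM MgCl2, 25 mM KCl, 1 mM DTT, Tween/BSA); pin-transferred cpd; anti-FLAG XL665/anti-GST K; 60 min RT; HTRF.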

[9] = qHTS assay for small molecule agonists of the antioxidant response element (ARE) signaling pathway measured by Nrf2-dependant transcriptional activity (AID 720636; active = well fitted curve in the direction sought with a large enough effect in the repeat runs; an effect the other way counts as inactive or inconclusive)
Method in brief: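 ARE-luc HepG2 cells carrying an Nrf2-responsive luciferase reporter were plated in medium with 1% dialyzed FBS, left 6 hr at 37 C to attach, then exposed to compound for 16 hr. Luciferase luminescence was read after ONE-Glo addition.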

[10] = qHTS assay for small molecule agonists of the antioxidant response element (ARE) signaling pathway measured by Nrf2-dependant transcriptional activity - cell viability counter screen (AID 720653; active = well fitted curve in the direction sought with a large enough effect in the repeat runs; an effect the other way counts as inactive or inconclusive); details: ARE-bla HepG2 viability, CellTiter-Glo ATP luminescence, 16 h; stronger effect = lower value
Method in brief: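 Cytotoxicity counter screen: intracellular ATP quantified by CellTiter-Glo luminescence in the same ARE-bla HepG2 plates, after 16 h compound exposure and a 2 h beta-lactamase substrate step.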

[11] = qHTS assay for cell viability of HEK293 cells (AID 743288); details: ATP luminescence (CellTiter-Glo), 18 h; max response: stronger effect = lower value; note: nearly all actives have a fitted effect of over 50% in size; note: potency is the fitted concentration of half-maximal effect
Method in brief: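 HEK293 parental, 2,000 cells/well; ≥5 h pre-incubation 37 C; pintool compound addition; 18 h, 37 C; CellTiter-Glo 30 min RT; luminescence read.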

[12] = qHTS assay for cell viability of the p53RE-bla HCT-116 cell line (AID 743292); note: nearly all actives have a fitted effect of over 55% in size; note: potency is the fitted concentration of half-maximal effect
Method in brief: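 CellSensor p53RE-bla HCT-116 cells, 4,000/well, preincubated 5 h at 37 C, then exposed to compounds in DMSO for 16 h at 37 C. Viability read as CellTiter-Glo luminescence (intracellular ATP) after 30 min at room temperature.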

Row | Structure (SMILES) | Potency [1] | outcome [2] | Potency [3] | Potency [4] | Potency [5] | Potency [6] | max response [7] [%] | Potency [8] | Potency [7] | outcome [9] | max response [10] [%] | max response [11] [%] | Potency [12] | Potency [11]
1 | N=C(N)SCCN | inactive | inactive | inactive | inactive | inactive | inactive | -1.63 |  |  |  |  |  |  | 
2 | CC#CCOC(=O)c1c(C)nc2sc3c(c2c1N)CCC(O)C3 (stereo not drawn) | inactive | inactive | inactive | inactive | inactive | inactive | -7.3 |  |  |  |  |  |  | 
3 | CO/N=C(\C(=O)N[C@@H]1C(=O)N2C(C(=O)O)=C(CSc3nc(=O)c(O)nn3C)CSC12)c1csc(N)n1 (stereo partly drawn) | inactive | inactive | inactive | inactive | inactive | inactive | 32.5 | inactive |  |  |  |  |  | 
4 | Cn1cc(C(F)(F)F)nc1-c1ccc(OCC(O)CNCCOc2ccc(O)c(C(N)=O)c2)cc1 (stereo not drawn) | inactive | inactive | inactive | inactive | inactive | inactive | 26.1 |  |  |  |  |  |  | 
5 | NCCNS(=O)(=O)c1cccc2c(Cl)cccc12 | inactive | inactive | inactive | inactive | inactive |  |  | inactive | 3.16 µM (active) |  |  |  |  | 
6 | CN(C)C(=O)/N=N/C(=O)N(C)C | inactive | inactive | inactive | inactive | inactive | inactive | -1.96 | inactive |  |  |  |  |  | 
7 | COc1cc(/C=C(\C#N)C(=O)Nc2nnc(C(F)(F)F)s2)ccc1OCc1ccc(C(F)(F)F)cc1C(F)(F)F | inactive | inactive |  | inactive | inactive | inactive | 5.8 | inactive |  |  |  |  |  | 
8 | c1ccc(CN2CCC3(CCCc4ccccc43)CC2)cc1 | inactive | inactive | inactive |  | inactive | inactive |  | inactive |  |  |  |  |  | 
9 | CCCc1c(-c2ccc(O)cc2)nn(-c2ccc(O)cc2)c1-c1ccc(O)cc1 | inactive |  | 2.06 µM (active) | inactive | inactive | inactive | 23.6 | inactive |  | inactive | -5.61 | -10.3 | 70.8 µM (active) | 
10 | Oc1cc2c(cc1O)C(c1ccccc1)CNCC2 (stereo not drawn) | inactive | inactive | inactive |  | inactive | inactive | 20.1 | inactive |  |  |  |  |  | 
11 | NCCCCN=C(N)N | inactive | inactive | inactive |  | inactive | inactive | 3.59 |  |  |  |  |  |  | 
12 | CCCC[C@@]1(C2CCCC2)Cc2cc(OCC(=O)O)c(Cl)c(Cl)c2C1=O | inactive | inactive |  | inactive | inactive | inactive | 8.17 | inactive |  |  |  |  |  | 
13 | CC[C@@H]1Cc2cc(O)ccc2C2=C1c1ccc(O)cc1C[C@H]2CC | inactive |  | inactive | inactive | inactive | inactive |  | inactive | 3.55 µM (active) | inactive | -25.6 |  | 70.8 µM (active) | 50.1 µM (active)
14 | COc1ccc2c(c1)CCC1C2CC[C@@]2(C)C1CC[C@@H]2NCCCCCCN1C(=O)C=CC1=O (stereo partly drawn) | inactive | inactive | inactive |  | inactive | inactive |  | inactive |  |  |  |  |  | 
15 | N=C(N)SCCc1cnc[nH]1 | inactive | inactive | inactive |  | inactive | inactive | 9.89 | inactive |  |  |  |  |  | 
16 | CCCc1c(OCCCOc2ccc(OCC(=O)O)cc2)ccc(C(C)=O)c1O | inactive | inactive | inactive |  | inactive | inactive | 1.52 | inactive |  | inactive | 7.96 | -9.62 | inactive | 
17 | O[Si](CCCN1CCCCC1)(c1ccc(F)cc1)C1CCCCC1 (stereo not drawn) | inactive | inactive | inactive |  | inactive | inactive |  | inactive |  |  |  |  |  | 
18 | Cn1c(=O)c2[nH]c(-c3ccc(S(=O)(=O)O)cc3)nc2n(C)c1=O | inactive | inactive | inactive |  | inactive |  | 26.7 | inactive |  |  |  |  |  | 
19 | CC1CCN=C(N)S1 (stereo not drawn) | inactive | inactive | inactive |  | inactive | inactive | -7.18 |  |  |  |  |  |  | 
20 | C=CCn1c(=O)c2c(nc(-c3ccc(S(=O)(=O)O)cc3)n2C)n(C)c1=O | inactive | inactive | inactive |  | inactive | inactive | 2.53 | inactive |  |  |  |  |  | 
21 | C=CC1(C)CC(=O)C2(O)C(C)(O1)C(OC(C)=O)C(O)C1C(C)(C)CCC(O)C12C (stereo not drawn) | inactive | inactive |  | inactive | inactive |  | 15.4 | inactive |  |  |  |  |  | 
22 | Nc1ccc(N2C(=O)c3ccccc3C2=O)c(Cl)c1 | inactive | inactive | inactive |  | inactive | inactive | 6.35 | inactive |  |  |  |  |  | 
23 | N#C/C(=C\c1ccc(O)c(O)c1)C(=O)NCCCNC(=O)/C(C#N)=C/c1ccc(O)c(O)c1 | inactive | inactive | inactive | inactive |  | inactive | 5.33 | inactive |  |  |  |  |  | 
24 | CNC(=O)c1cc2c(cn1)[nH]c1ccccc12 | inactive | inactive | inactive |  | inactive | inactive | 10.2 |  |  |  |  |  |  | 
25 | COc1ccc2c(c1)c(CC(=O)O)c(C)n2C(=O)c1ccccc1 | inactive | inactive |  | inactive | inactive | inactive | 11.3 | inactive |  |  |  |  |  | 
26 | NC/C=C\C(=O)O | inactive | inactive | inactive |  | inactive | inactive | 7.58 | inactive |  |  |  |  |  | 
